Entries with a potency or affinity are not part of this list. Active and inactive are the calls of the source. No rule for the calls is given here.

This test can be described thus: host cell cytotoxicity of antiviral hits, dose response, cytotoxicity control for West Nile virus antiviral project, secondary assay (AID 1650). The conditions noted are these: Mammalian host cell viability, cytotoxicity counter-screen; series mostly up to 10 µM; viability: at the top concentration. (The purpose of a counterscreen is to sort out artefacts and off-target activity.)
With `CCOC(=O)c1c(CC(C)C)csc1/N=C/C1=C(O)CCCC1=O`, the “viability” value was 92% [at 20 µM] (inactive).

As for `CC(C)c1ccc(-c2cc(C(=O)NN3CCN(C)CC3)c3ccccc3n2)cc1`, the “viability” value is 77.3% (inactive).

In the case of `CCOC(=O)N1CCC(N2C(=O)c3ccccc3C2Nc2cc(C)cc(C)c2)CC1` (centres undefined), the “viability” value was 84.1% [at 20 µM] (inactive).

With `Cc1cccc2cc(CN(CCCN(C)C)C(=S)NCCc3ccccc3)c(=O)[nH]c12`, the “viability” value is 75.7% [at 20 µM] (inactive).

For `O=C(NC1CCCCC1)C(c1ccc(Cl)cc1)N(C(=O)c1ccccn1)c1cccnc1` (centres undefined), the “viability” value was 79.4% (inactive).

Consider `Cc1ccc(S(=O)(=O)N(C)C)cc1NC(=O)c1cncc(Br)c1`, for which the “viability” value was 81% (inactive).

Take `CCOC(=O)c1c2c(n(C)c1COC)C(=O)C(=O)c1ccc(Br)cc1-2`: the “viability” value was 85.8% (inactive).

In the case of `CN(C)Cc1c(C(=O)N/N=C/c2cccc(OCc3c(F)cccc3Cl)c2)nnn1-c1nonc1N`, the “viability” value was 84.5% [at 20 µM] (inactive).

`CN1CCCC(n2nc(Cc3ccc(Cl)cc3)c3ccccc3c2=O)CC1` (centres undefined): the “viability” value was 83.8% (inactive).

Take `CC(=O)Oc1ccc(-c2ccc(C(=O)OCC(=O)N(C)CC(=O)Nc3ccccc3Cl)cc2)cc1`: the “viability” value was 77.2% (inactive).

As to `CCOc1c2ccoc2nc2c(OC)c(OC)ccc12`, the “viability” value was 97.5% (inactive).

Consider `CCOc1ccc(-c2cc(C(=O)NCCCN3CCCC3)c3ccccc3n2)cc1`, for which the “viability” value is 85.1% [at 20 µM] (inactive).

With `COc1cc(-c2cc3nc(C)c(C)c(=O)n3[nH]2)cc(OC)c1OC`, the “viability” value was 93.8% [at 20 µM] (inactive).

For the compound `CCN(CC)CCCN1CC(O)=C(c2nc3ccccc3s2)C1=N`, the “viability” value was 81.1% (inactive).

As for `COc1ccc(-c2cc3c(=O)n(CC(=O)NCc4ccccc4F)ncn3n2)cc1`, the “viability” value was 87.8% [at 20 µM] (inactive).

For `COc1cc2c(O)c3c(c(-c4ccc5c(c4)OCO5)c2cc1OC)C(=O)OC3`, the “viability” value was 79.7% [at 20 µM] (inactive).

Consider `CCc1nn(CC(=O)NC2CCN(Cc3ccccc3)CC2)c(=O)c2cc3cc(F)ccc3n12`, for which the “viability” value was 81.2% [at 20 µM] (inactive).

As for `CC(/C=N/Nc1nc(N2CCCCC2)nc(N2CCCCC2)n1)=C\c1ccccc1`, the “viability” value is 87.8% (inactive).

Take `CN(C)CCCNc1ncnc2c1c(-c1ccccc1)cn2-c1ccccc1`: the “viability” value is 74.4% (inactive).

For the compound `C=CCNC(=O)c1ccc(-c2nc(-c3ccc(Cl)cc3Cl)cs2)cc1`, the “viability” value was 81.2% (inactive).

As for `Cn1c(N)c(C(=O)CSc2nc3ccccc3c(=O)n2CCCN2CCOCC2)c(=O)n(C)c1=O`, the “viability” value was 87.8% (inactive).

With `N=C1C(c2nc(-c3ccc(Cl)cc3)cs2)=C(O)CN1CCCN1CCOCC1`, the “viability” value was 92.8% (inactive).

For the compound `CC(C)(C)c1ccc(-c2nnc(SCC(=O)Nc3sc4c(c3C#N)CCCC4)o2)cc1`, the “viability” value is 78.9% [at 20 µM] (inactive).

In the case of `CCCc1nc([N+](=O)[O-])c(S(=O)(=O)c2ccccc2)n1CC(C)C`, the “viability” value is 92.9% [at 20 µM] (inactive).

On to `CCC(C)c1ccccc1NC(=O)COC(=O)c1ccc2[nH]c3c(c2c1)CCCC3` (centres undefined), for which the “viability” value was 72% (inactive).

In the case of `CC(C)(C)n1nnnc1C(c1ccccc1)N1CCc2ccccc2C1` (centres undefined), the “viability” value was 78.3% [at 20 µM] (inactive).

In the case of `Cc1ccccc1C(=O)c1cccn1CC(=O)NCCN1CCN(c2cccc(C)c2C)CC1`, the “viability” value was 70.8% [at 20 µM] (inactive).

Take `Cc1onc(-c2ccccc2Cl)c1C(=O)O/N=C(\N)c1ccc([N+](=O)[O-])o1`: the “viability” value is 80.7% (inactive).

As for `COc1ccc([C@@H]2[C@@H]3C(=O)N(C(C)(C)C)C(=O)[C@@H]3[C@]3(Cc4ccccc4)C(=O)N(c4ccc(Br)cc4)C(=O)N23)cc1`, the “viability” value was 84.2% [at 20 µM] (inactive).

As to `CN(CCCNC(=O)c1cc2c(Cl)nc3ccccc3c2s1)Cc1ccccc1`, the “viability” value was 74.8% (inactive).

`O=C1c2ccccc2C2=Nc3ccccc3SC(c3ccc(Cl)cc3)C12` (centres undefined): the “viability” value was 78.3% [at 20 µM] (inactive).

Regarding `COc1ccc(-n2cc(CNCCCn3ccnc3)c(-c3cccc(F)c3)n2)cc1`, the “viability” value was 91.3% [at 20 µM] (inactive).

Consider `CC1CCN(c2nc3ccc(C(=O)NCCCN4CCCCC4)cc3s2)CC1`, for which the “viability” value is 81.7% [at 20 µM] (inactive).

Take `O=C(Oc1ccccc1)c1ccc(-n2cnnn2)cc1`: the “viability” value is 82.2% (inactive).

Consider `Cc1cc(C)c(NC(=O)Cn2nnc(C(=O)Nc3ccc(F)cc3F)c2N)c(C)c1`, for which the “viability” value was 88.5% [at 20 µM] (inactive).

For `CCn1cc(C(=O)NCc2ccc3c(c2)OCO3)c(=O)c2cc(F)c(N3CCN(C(=O)c4ccco4)CC3)cc21`, the “viability” value is 79.5% [at 20 µM] (inactive).

Take `O=C(O)C1CCCN1C(=O)c1cncc(Br)c1` (centres undefined): the “viability” value was 100% [at 20 µM] (inactive).

For the compound `Cc1ccc(-c2cc(C(=O)NCCCN3CCCC3)c3ccccc3n2)cc1C`, the “viability” value is 84.5% (inactive).

Turning to `CC(C)N1CCc2c(sc(NC(=O)c3ccc(C(=O)c4ccccc4)cc3)c2C(N)=O)C1`, the “viability” value was 79.3% [at 20 µM] (inactive).

By viability is commonly meant a per cent measure of how many cells are alive, often set against a control.

(Values after PubChem BioAssay AID1650 (Southern Research Specialized Biocontainment Screening …, 2009).)
